The structures appear in SMILES notation. Compounds without any hit were thinned out: in the full panel of roughly 83,000, 20% have a hit.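 For each line, cells grew in 96-well plates with the test compound present at a single concentration for 48 hours.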 A number with no mark means an inactive call. The source made the active and inactive calls. How the source made its calls: active means growth percent below 10; inactive means the rest.

Test in all cases: NCI-60 one-dose screen, 48 h (100 = growth as untreated, 0 = no growth, -100 = all killed)
Details in all cases: 10 µM unless noted

Assay [1] has as its system SR leukemia.
Assay [2] deals with RPMI-8226 leukemia.
For assay [3], the system named is OVCAR-8 ovarian.
For assay [4], the system named is OVCAR-5 ovarian.
The subject of assay [5] is OVCAR-4 ovarian.
The subject of assay [6] is SK-OV-3 ovarian.
The subject of assay [7] is IGROV1 ovarian.
Assay [8] deals with OVCAR-3 ovarian.
Assay [9] deals with HS 578T breast.
Assay [10] relates to NCI/ADR-RES ovarian.

For `COc1ccc(C(O)c2cc3c(N)c(C(=O)Nc4ccc(Cl)cc4)sc3nc2C)cc1` (stereo not given), the growth in [1] is -9.53% (active); in [2] it was 5.22% (active); in assay [3], 30.6%; in assay [4] it was 46.8%; in assay [5], 38.4%; in assay [6], 32.1%. Also, the growth in [7] is 33%; in assay [8], -35.7% (active); in assay [9], 7.82% (active); in assay [10], 16%.

For `COc1cc(CNC(=O)CCCCC[P+](c2ccccc2)(c2ccccc2)c2ccccc2)c(OC)c2c1OCO2`, the growth is 22.9% in assay [1]; 1.67% (active) in assay [2]; 75.3% in [3]; 99.5% in assay [4]; 23.7% in [5]; 127% in [6]. Besides, the growth was 41.8% in assay [7], 44.5% in assay [8], 78% in assay [9] and 105% in assay [10].

For the compound `CC(=O)N1c2ccccc2NC2=C(C(=O)N(C)C2(C)C)C1C` (stereo not given), the growth in assay [1] is 16.7%; in assay [2] it was 12.6%; in [3], 65.8%; in [4] it was 62.5%; in assay [5], 55.2%; in [6] it was 55.4%. In addition, the growth in assay [7] is 39.6%; in assay [8], 18.1%; in assay [9], 20.4%; in assay [10], 102%.

In the case of `NC(=O)CN1CCN(c2ccccc2Cl)CC1`, the growth in [1] is 99.5%; in [2], 108%; in assay [3], 122%; in assay [4], 99.9%; in assay [5], 124%; in [6], 103%. The growth in [7] was 108%; in assay [8], 116%; in [9] it was 102%; in assay [10], 108%.

As to `CCn1cc(C2NC(=O)c3ccccc3N2)c2cccc(C)c21` (stereo not given), the growth in assay [1] is -18.2% (active); in [2], 6.81% (active); in assay [3], 7.03% (active); in assay [4] it was 19.6%; in [5] it was 25.7%; in assay [6] it was 32.9%. Further, the growth in assay [7] was 14.4%; in [8], -44.9% (active); in assay [9], 7.22% (active); in assay [10] it was 8.25% (active).

For the compound `O=C1Nc2c(ccc(Cl)c2Cl)/C1=C/c1ccc(O)cc1`, the growth in [1] is 42%; in assay [2], 78.6%; in assay [3], 92.3%; in [4], 90.6%; in assay [5] it was 72.9%; in assay [6] it was 86.4%. Moreover, the growth in [7] is 42.6%; in assay [8], 92.9%; in [9] it was 89%; in assay [10] it was 96.6%.

In the case of `Nc1c(Cl)cc([N+](=O)[O-])cc1Br`, the growth is 99.5% in assay [1]; 86.8% in [2]; 93.9% in assay [3]; 103% in [4]; 102% in [5]; 110% in assay [6]. In addition, the growth in assay [7] is 114%; in assay [8] it was 102%; in [9], 105%; in assay [10] it was 95%.

Turning to `Cc1[nH]n(C(=O)c2ccncc2)c(=O)c1N=Nc1ccc(F)c(Cl)c1`, the growth in assay [1] was 76.1%; in [2], 87.6%; in [3] it was 103%; in assay [4], 114%; in [5], 112%; in [6], 103%. Further, the growth in assay [7] was 95.3%; in assay [8] it was 98.3%; in assay [9], 89.1%; in [10], 95.6%.

Turning to `O=S(=O)(NCCCNc1nccc(-c2c(-c3cccc(O)c3)nc3occn23)n1)c1ccc(F)cc1`, the growth in [1] is 76.6%; in assay [2], 77%; in [3], 79%; in [4], 128%; in assay [5] it was 110%; in assay [6], 71.1%. The growth in assay [7] is 76.2%; in [8], 96.8%; in assay [9], 82.3%; in assay [10], 105%.

In the case of `COc1cccc(CCC(=O)c2cc3c(N)c(C(=O)Nc4ccccc4)sc3nc2C)c1`, the growth is 16.2% in [1]; 43.8% in assay [2]; 60.2% in assay [3]; 48.6% in [4]; 53.9% in assay [5]; 56.8% in [6]. Further, the growth in assay [7] was 34%; in assay [8] it was 18%; in assay [9], 21.5%; in assay [10], 12.2%.

Regarding `COc1ccc(/C(=C\c2ccccc2)C(=O)O)cc1OC`, the growth in [1] is 108%; in assay [2], 102%; in [3], 105%; in [4], 87.5%; in assay [5] it was 103%; in assay [6], 105%. Further, the growth in assay [7] is 96%; in assay [8] it was 104%; in assay [9] it was 97%; in assay [10], 93.8%.

Turning to `CN(C)C(C(N)=O)c1ccc(Cl)cc1` (stereo not given), the growth in [1] was 98.5%; in assay [2] it was 107%; in assay [3], 101%; in assay [4], 95.9%; in [5], 102%; in [6], 98.5%. For the same compound, the growth was 103% in [7], 112% in [8], 103% in assay [9] and 106% in assay [10].

Consider `O=C(N/N=C/c1ccncc1)c1ccccc1Nc1cccc(C(F)(F)F)c1`, for which the growth in [1] is 4.74% (active); in [2], 52.3%; in [3], 79.1%; in assay [4], 89.5%; in [5] it was 66%; in assay [6] it was 86.4%. Also, the growth in assay [7] was 86.8%; in assay [8] it was 64.7%; in [9], 103%; in [10], 70.7%.

As to `CCOC(=O)Oc1c(OC)cc(C(=O)O[C@@H]2C[C@@H]3CN4CCc5c([nH]c6cc(OC)ccc56)[C@H]4C[C@@H]3[C@H](C(=O)OC)[C@H]2OC)cc1OC`, the growth was -2.39% (active) in [1]; -5.39% (active) in [2]; 75.9% in assay [3]; 90.5% in [4]; 94.7% in assay [5]; 91.9% in assay [6]. Further, the growth in [7] was 82.3%; in assay [8], 38.5%; in assay [9], 72.1%; in assay [10], 56.5%.

Turning to `CC(N)C(=O)NNc1n[nH]c(=S)n1N` (stereo not given), the growth in assay [1] was 103%; in assay [2], 104%; in assay [3], 100%; in assay [4] it was 92.9%; in [5], 105%; in assay [6] it was 109%. Also, the growth in [7] is 98.8%; in assay [8] it was 97.6%; in assay [9], 88.2%; in assay [10], 99.9%.

Turning to `CC(=O)c1cc2c(N)c(C(=O)Nc3cncc4ccccc34)sc2nc1C`, the growth in assay [1] is 77.5%; in assay [2] it was 94.9%; in [3], 104%; in assay [4], 104%; in [5] it was 113%; in assay [6] it was 93.6%. Also, the growth in [7] is 104%; in assay [8] it was 110%; in assay [9] it was 95.3%; in [10] it was 104%.

With `COC(=O)Nc1ccc(NC(=O)OC)cc1`, the growth in assay [1] is 105%; in [2], 89.4%; in assay [3], 94.6%; in assay [4], 114%; in assay [5], 112%; in assay [6] it was 90.9%. Besides, the growth in [7] was 120%; in assay [8], 111%; in [9], 102%; in assay [10] it was 104%.

For the compound `CCCCCCCCCCCCCCCCCCOc1ccccc1N`, the growth is 75.4% in [1]; 12.1% in assay [2]; 70.9% in assay [3]; 101% in [4]; 55% in assay [5]; 74.7% in [6]. Moreover, the growth was 75.1% in [7], 44.9% in [8], 84.2% in assay [9] and 86.9% in assay [10].

As for `Clc1ccc(C2CC(c3cccc(Nc4ccncc4)c3)=NN2c2cc(Cl)cc(Cl)c2)cc1` (stereo not given), the growth in [1] was 6.05% (active); in assay [2], 43.4%; in [3], -7.8% (active); in assay [4], 84.4%; in assay [5], 33.7%; in assay [6], 90.7%. The growth in assay [7] is 44.6%; in assay [8] it was 76.9%; in [9] it was 78%; in assay [10] it was 68.3%.

Take `COc1ccc(C(=O)/C=C/c2c(OC)cc(OC)cc2OC)c(OC)c1`: the growth was 23.1% in assay [1]; 13% in assay [2]; 25.9% in assay [3]; 31.5% in assay [4]; 79.1% in assay [5]; 10.9% in assay [6]. For the same compound, the growth in [7] was 40.3%; in assay [8], -33.3% (active); in [9], 54.1%; in [10] it was -21.9% (active).

As for `O=S(=O)(NCCCNc1nccc(-c2c(-c3ccccc3)nc3occn23)n1)c1ccc(Cl)cc1`, the growth in [1] is 60.9%; in assay [2], 71.2%; in [3], 74.4%; in assay [4] it was 127%; in assay [5], 103%; in assay [6], 83%. Moreover, the growth was 75.7% in [7], 104% in assay [8], 96.7% in assay [9] and 87.8% in [10].

Take `C#Cc1cccc(NC(=O)Nc2ccc(NC(=O)CCl)cc2)c1`: the growth in assay [1] was -36.4% [8.25 µM] (active); in assay [2], -37.1% [8.25 µM] (active); in [3], -14.9% [8.25 µM] (active); in assay [4], -14.5% [8.25 µM] (active); in [5], -50.8% [8.25 µM] (active); in assay [6], -86.7% [8.25 µM] (active). Also, the growth was -88% [8.25 µM] (active) in assay [7], -88% [8.25 µM] (active) in [8], -4.85% [8.25 µM] (active) in assay [9] and -8.33% [8.25 µM] (active) in assay [10].

Take `Nc1ccccc1NC(=O)c1ccc(CN2CCC/C(=C\c3cccc(Cl)c3)C2=O)cc1`: the growth in assay [1] was 10.4%; in assay [2], -18.7% (active); in assay [3], 10.2%; in [4], 36.7%; in assay [5], 33.7%; in assay [6] it was 13.1%. Further, the growth is 17.8% in assay [7], 5.7% (active) in assay [8], 43.1% in assay [9] and 5% (active) in assay [10].

In the case of `C#Cc1cccc(NC(=O)Nc2cccc(N=C=S)c2)c1`, the growth was 88.9% [8.25 µM] in [1]; 99.3% [8.25 µM] in assay [2]; 98.6% [8.25 µM] in assay [3]; 102% [8.25 µM] in [4]; 99.6% [8.25 µM] in [5]; 120% [8.25 µM] in assay [6]. Further, the growth in assay [7] was 98.4% [8.25 µM]; in assay [8], 115% [8.25 µM]; in assay [9], 95.6% [8.25 µM]; in assay [10], 106% [8.25 µM].

In the case of `COc1ccc(CC(C)=C(c2ccc(OCCN(C)C)cc2)c2ccc(OCCN(C)C)cc2)cc1`, the growth was -13.2% (active) in [1]; 56.2% in assay [2]; 86% in [3]; 86.8% in [4]; 90.1% in assay [5]; 85.7% in [6]. Also, the growth was 74.6% in [7], 83.8% in assay [8], 74.6% in assay [9] and 86.4% in assay [10].

In the case of `O=C(Nc1nc2ccc(C(=O)N3CCN(c4ccc(Cl)c(Cl)c4)CC3)cc2s1)c1ccc(NCCc2ccccc2)c([N+](=O)[O-])c1`, the growth in [1] was 98.4%; in assay [2] it was 85.5%; in assay [3], 97.3%; in assay [4] it was 91.3%; in assay [5], 87.3%; in assay [6] it was 107%. In addition, the growth was 82% in assay [7], 111% in assay [8], 93.5% in assay [9] and 101% in [10].

For the compound `CCOc1ccc(/C=N/Nc2cc(C)nc3ccc(Cl)cc23)cc1`, the growth in [1] is -9.13% (active); in [2] it was -1.34% (active); in [3] it was 45.2%; in assay [4], 79.2%; in [5], 56.8%; in assay [6] it was 84.1%. Further, the growth was 45.4% in assay [7], -16.3% (active) in assay [8], 92.3% in [9] and 45.9% in assay [10].

The values above are taken from PubChem BioAssay (NCI).
